# PubChem BioAssay (NCATS)
# Results filed as inconclusive are left out. A call without a number means that no potency is given here. The source made the active and inactive calls. Calls come from the whole dose curve; as a rule, active = well fitted inhibition curve with a large enough effect; inconclusive = small, poorly fitted or top-dose-only effect; inactive = no such curve, though single readings can be large or run the other way. Where a SMILES comes first, the peptide text is derived from it. The star is where a group is joined. βNA = c1ccc2cc(N*)ccc2c1; Cbz = O=C(OCc1ccccc1)*
# System: Zika virus NS2B-NS3 protease (unlinked complex)
# Experiment: Primary screen GU Rhodamine qHTS for Zika virus inhibitors: Unlinked NS2B-NS3 protease assay (AID 1347159); note: nearly all actives have a fitted effect of over 60% in size
# Conditions: Recombinant ZIKV NS2B-NS3 protease, Rhodamine110 substrate fluorescence; series mostly up to 107 µM
# Text: Avindra Nath, Ph.D., National Institute of Neurological Disorders and Stroke (NINDS), Bethesda, MD
# Radhakrishnan Padmanabhan, Ph.D., Georgetown University (GU), Washington D.C.
# Zika Virus causes congenital defects, including microcephaly and is associated with Guillain-Barre syndrome, eningoencephalitis and myelitis in infected adult. […] Using a target-based approach, we hope to establish a screening paradigm to uncover novel, cell-active NS2B-NS3 protease (Zika Virus) specific inhibitors from NCATS' collection of small molecules using qHTS.
# Four assay panel was created to identify potential Zika Virus inhibitors. Namely, (1) GU unlinked NS2B-NS3 AMC tagged protease qHTS, (2) GU unlinked NS2B-NS3 Rhodamine tagged protease qHTS, (3) NINDS linked NS2B-NS3 AMC tagged protease qHTS, (4) NINDS linked NS2B-NS3 Rhodamine tagged protease qHTS. Active compounds were re-acquired and re-screened to confirm inhibition. Inhibitors were further screened against various confirmatory and counterscreens in dose response format.
# Early Translation Branch (ETB)
# National Center for Advancing Translational Sciences (NCATS), Rockville, MD
# National Institute of Health (NIH), Bethesda, Maryland
# Padmanabhan lab provided the NS2B hydrophilic domain and NS3 protease domain in a noncovalent complex used for the unlinked assay. Control compound aprotinin is obtained from Thermo Scientific (#78432; Waltham, Massachusetts). Rhodamine110 substrate ([N-Cbz]-Nle-Lys-Arg-Arg-Rhod110-Arg-Arg-Lys-Nle-[N-Cbz]) was purchased from either Genscript or Bachem.
# 1536-well Protease (Rhodamine110 Substrate) Assay:
# Briefly, 3 microL of enzyme (25 nM final concentration), in assay buffer (10 mM Tris-HCl pH 8.0 with 0.01% Tween 20) were dispensed into a 1,536-well solid-bottom black plate (Greiner Bio One, Monroe, NC). Twenty-three nL of compounds (final concentration range 7.28 nM to 114 microM) or control Aprotinin (final concentration range 3.47 nM to 114 microM) were transferred via Wako Pin-tool (Wako Automation, Richmond, VA). Samples were incubated (room temperature, protected from light) for 15 minutes followed by a 1 microL Rhodamine110 substrate addition (1.5 microM final concentration). Plates were then immediately read on a ViewLux High-throughput CCD imager (PerkinElmer, Waltham, MA) equipped with FITC fluorescence optics (480(20) nm excitation, 540(25) nm emission), then incubated (room temperature, protected from light) for 15 minutes (~15% conversion). The change in fluorescence intensity over the 15-minute reaction period was normalized against no-inhibitor and no-enzyme controls and the resulting percent inhibition data were fitted to a 4-parameter Hill equation. Aprotinin was used as intraplate control.
# Potency is the fitted concentration of half-maximal effect.
Structure (SMILES),Potency,"activity change, negative = inhibition"
COC(=O)C1=COC(O[C@@H]2O[C@H](CO)[C@@H](O)[C@H](O)[C@H]2O)/C(=C\COC(=O)/C=C/c2ccccc2)C1CC(=O)OCCc1ccc(O)cc1 (stereo not given in full),inactive,–
Nc1nc(COC(=O)c2ccc([N+](=O)[O-])cc2)nc(Nc2ccccc2)n1,inactive,–
CC1(CO)CCCC2(C)C1C(OC(=O)c1ccccc1)CC1C(=O)OCC12O (stereo not given),inactive,–
CC1(C)CC[C@]2(C(=O)O[C@@H]3O[C@H](CO[C@@H]4O[C@H](CO)[C@@H](O)[C@H](O)[C@H]4O)[C@@H](O)[C@H](O[C@@H]4O[C@H](CO)[C@@H](O)[C@H](O)[C@H]4O)[C@H]3O)[C@H](O)C[C@]3(C)C(=CCC4[C@@]5(C)CC[C@H](O[C@@H]6OC[C@@H](O)[C@H](O)[C@H]6O)[C@@](C)(C(=O)O)C5CC[C@]43C)[C@@H]2C1 (stereo not given in full),inactive,–
COC(=O)C1=COC(OC2OC(CO)C(O)C(O)C2O)C2C(C)C(OC(=O)/C=C/c3ccc(O)cc3)C(O)C12 (stereo not given),28.2 µM (active),–
C[C@@H]1O[C@@H](O[C@H]2[C@H](OC(=O)[C@]34CCC(C)(C)C[C@H]3C3=CCC5[C@@]6(C)C[C@@H](O)[C@@H](O)[C@@](C)(CO)C6[C@H](O)C[C@@]5(C)[C@]3(C)CC4)OC[C@H](O)[C@@H]2O)[C@H](O)[C@H](O)[C@H]1O[C@@H]1OC[C@@H](O)[C@H](O[C@H]2O[C@H](C)[C@@H](O)[C@H](O)[C@@H]2O)[C@H]1O (stereo not given in full),inactive,–
CC1(C)O[C@H]2CC(=O)OC[C@@]23C1=C(O)C(=O)[C@]1(C)C3CC[C@@]2(C)[C@H](c3ccoc3)OC(=O)[C@H]3O[C@]321 (stereo not given in full),inactive,–
C[C@]1(OC(=O)/C=C/c2ccc(O)cc2)C[C@@H](O)[C@]2(O)C=CO[C@@H](O[C@@H]3O[C@H](CO)[C@@H](O)[C@H](O)[C@H]3O)C12 (stereo not given in full),inactive,–
C=CC(C)(O)CC/C=C(\C)C(=O)O[C@@H]1[C@@H](O)[C@H](OC(C)(C=C)CC/C=C(\C)C(=O)O)O[C@H](CO)[C@H]1OC(=O)/C(C)=C/CCC(C)(O)C=C (stereo not given in full),inactive,–
C[C@@H]1[C@H]2[C@H](O[C@@H]3O[C@H](CO)[C@@H](O)[C@H](O)[C@H]3O)OC=C(C(=O)O)[C@H]2C[C@@H]1OC(=O)/C=C/c1ccc(O)cc1,31.6 µM (active),–
CC1=CC2=C(C)C(=O)[C@](C)(O)[C@H](O)C2=CO1,inactive,–
COc1cc(O)cc(O[C@@H]2O[C@H](CO)[C@@H](O[C@@H]3OC[C@](O)(CO)[C@H]3O)[C@H](O)[C@H]2O)c1OC,inactive,–
CNC(=O)c1ccc2c(c1)CCO[C@H]2CCN1CCN(c2ccc(C(N)=O)cc2)CC1,inactive,–
O=C(Cc1ccc(Cl)cc1)Nc1cnccc1C(=O)O,inactive,–
Cc1oc2nc3c(c(NC(=O)CN4CCCC4=O)c2c1C)CCCC3,inactive,–
CCC[C@H](N[C@@H](C)C(=O)N1[C@H](C(=O)O)C[C@@H]2CCCC[C@@H]21)C(=O)O,inactive,–
Cn1cc(CCn2cnc(-c3cnn(C)c3)c2-c2ccc(C#N)cc2)cn1,inactive,–
COc1ccc(Oc2c(Cl)cnn(C3c4ccccc4-c4ccccc43)c2=O)cc1,inactive,–
COc1cccc(Cn2ncc3c4sc(S(C)=O)cc4n(C)c3c2=O)c1 (stereo not given),inactive,–
COc1c2cc(c(O)c1OC)CCCCC(O)CCc1ccc(O)c-2c1 (stereo not given),inactive,–

Structure (SMILES),Potency,"activity change, negative = inhibition"
C[C@@]1(O)[C@H](O)[C@@H](CO)O[C@H]1n1cnc2c(=O)[nH]c(N)nc21,inactive,–
CC1OC(O[C@@H]2[C@H](O)[C@@H](OC3OC(CO)C(O)C(O)C3O)[C@H](OC(=O)[C@]34CCC(C)(C)C[C@H]3C3=CCC5[C@@]6(C)CC[C@H](O[C@@H]7O[C@H](C(=O)O)[C@@H](O)[C@H](O[C@@H]8OC[C@@H](O)[C@H](O)[C@H]8O)[C@H]7O[C@@H]7O[C@H](CO)[C@H](O)[C@H](O)[C@H]7O)[C@@](C)(C=O)C6CC[C@@]5(C)[C@]3(C)C[C@H]4O)O[C@@H]2C)C(O)C(O)C1OC1OCC(O)C(O)C1O (stereo not given in full),–,87.6% [at 19.1 µM] (inactive)
CCCC(=O)Nc1cccc(NC(=O)c2ccccc2Br)c1,inactive,–
CC(C)CC(NC(=O)OCc1ccccc1)C(=O)NC(CC(C)C)C(=O)NC(CCC(=O)O)C(=O)Nc1ccc2ccccc2c1 (stereo not drawn) (Cbz-Leu-Leu-Glu-βNA; configuration not given here),11.2 µM (active),–
C=C(C)C1CCC2(C(=O)OC3OC(COC4OC(CO)C(O)C(O)C4O)C(OC4OC(C)C(O)C(O)C4O)C(O)C3O)CCC3(C(=O)O)C(CCC4C5(C)CCC(=O)C(C)(C)C5CCC43C)C12 (stereo not given),inactive,–
CC1CCC2(C)CCC3(C)C(=CCC4C5(C)CCC(O)C(C)(C(=O)O)C5CCC43C)C2C1C (stereo not given),8.91 µM (active),–
C=C(CCO)C(=O)OCC1OCC(OC(=O)C(=C)CCO[C@@H]2O[C@H](CO)[C@@H](O)[C@H](O)[C@H]2O)C(O)C1O (stereo not given in full),inactive,–
COC1OC(=O)C2=C1C1(C)CCCC(C)(C)C1CC2O (stereo not given),inactive,–
COC(=O)C1=COC(OC2OC(CO)C(O)C(O)C2O)C2C(C)C(OC(C)=O)C(OC(=O)c3ccccc3)C12 (stereo not given),inactive,–
C/C=C(\C)C(=O)OC[C@H]1O[C@@H](O[C@H]2[C@@H](O[C@H]3O[C@H](COC(=O)/C(C)=C/C)[C@@H](O)[C@H](O)[C@H]3O[C@@H]3O[C@H](COC(=O)/C(C)=C/C)[C@@H](O)[C@H](OC(=O)/C(C)=C/C)[C@H]3O)O[C@H](COC(=O)/C(C)=C/C)[C@@H](O)[C@@H]2O)[C@H](O)[C@@H](O)[C@@H]1O,inactive,–
C[C@@H]1O[C@@H](O[C@H]2[C@@H]3C=CO[C@@H](O[C@@H]4O[C@H](CO)[C@@H](O)[C@H](O)[C@H]4O)[C@@H]3[C@@]3(CO)O[C@@H]23)[C@H](O)[C@H](O)[C@H]1OC(=O)/C=C/c1ccc(O)cc1,inactive,–
C=C[C@H]1[C@H](O[C@@H]2O[C@H](CO)[C@@H](O)[C@H](O)[C@H]2O)OC=C2C(=O)N3Cc4c([nH]c5ccccc5c4=O)[C@@H]3C[C@H]21,inactive,–
COC(=O)C1(O)C(OC(C)=O)CCC2C3(CC(c4ccoc4)OC3=O)C(C)=CCC21C(=O)OC (stereo not given),inactive,–
CC(C)=C1CC2[C@](C)(CC[C@@H](OC(=O)C3(C)OC3C)[C@@]2(C)O)CC1=O (stereo not given in full),inactive,–
CC(C)C1NC(=O)CNC(=O)C2CCCN2C(=O)C(Cc2c[nH]c3ccccc23)NC(=O)CNC(=O)C(Cc2ccc(O)cc2)NC(=O)CNC1=O (stereo not given) (cyclo(GVGYGWP); configuration not given here),inactive,–
C=C1C2(C)CC3C4(C)OC(C5OC56C4=CC(=O)OC6(C)C)C3(C)C13C(=O)OC(C)C3(O)C2=O (stereo not given),inactive,–
COc1ccc2c(c1)C=C1Cn3c-2c(C2CCCCC2)c2ccc(cc23)C(=O)NS(=O)(=O)N(C)CCOCCN(C)C1=O,2.51 µM (active),–
CC(C)=CC1C[C@](C)(O)[C@@H]2[C@H]3CCC4[C@@]5(C)CC[C@H](O[C@@H]6OC[C@H](O)[C@H](O[C@@H]7O[C@H](CO[C@@H]8O[C@H](CO)[C@@H](O)[C@H](O)[C@H]8O)[C@@H](O)[C@H](O)[C@H]7O)[C@H]6O[C@@H]6O[C@@H](C)[C@H](O)[C@@H](O)[C@H]6O)C(C)(C)[C@@H]5CC[C@@]4(C)[C@@]34CO[C@@]2(C4)O1 (stereo not given in full),inactive,–
O=C(O)c1cc(C(F)(F)F)ccc1N1CC[C@H](OCc2ccccn2)C1,inactive,–
CC1=C2CC(=O)C(C)CC/C=C(\C)CC2(O)OC1=O (stereo not given),inactive,–
